Experimental data published in ChEMBL document CHEMBL3988442, “University of Dundee, Small-Polar-MMV Screening Library” (2021).

target: T1, Aspartate--tRNA(Asp/Asn) ligase (Mycobacterium tuberculosis (strain ATCC 25618 / H37Rv)) (UniProt P9WFW3); test: Assay for Asp RNA synthetase-1 from Mycobacterium tuberculosis; format: functional; parameters: scale not given: direction of the effect not stated beside the values; conditions: 30 µM; further: in the data most compounds retested in dose-response had high values
T1 sequence (whole entry): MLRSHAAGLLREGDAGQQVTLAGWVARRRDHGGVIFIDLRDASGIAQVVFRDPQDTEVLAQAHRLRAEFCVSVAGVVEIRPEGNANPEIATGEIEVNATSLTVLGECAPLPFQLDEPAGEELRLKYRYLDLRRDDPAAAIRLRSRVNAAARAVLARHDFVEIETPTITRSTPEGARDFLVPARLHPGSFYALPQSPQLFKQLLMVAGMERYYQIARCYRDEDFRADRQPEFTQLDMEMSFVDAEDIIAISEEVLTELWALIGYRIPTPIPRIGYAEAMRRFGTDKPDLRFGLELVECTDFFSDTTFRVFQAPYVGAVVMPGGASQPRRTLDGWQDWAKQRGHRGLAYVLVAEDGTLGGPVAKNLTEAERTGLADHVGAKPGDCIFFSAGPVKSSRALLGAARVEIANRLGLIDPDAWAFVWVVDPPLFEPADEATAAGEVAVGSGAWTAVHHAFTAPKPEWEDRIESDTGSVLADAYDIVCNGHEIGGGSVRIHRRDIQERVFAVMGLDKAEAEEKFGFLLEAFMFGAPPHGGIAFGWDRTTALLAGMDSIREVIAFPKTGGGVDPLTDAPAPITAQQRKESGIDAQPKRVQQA

Structure (SMILES) | Percent Effect
Cc1nc(N2CCN(C(=O)C3CC3)CC2)c2c(n1)c(C)nn2C | -2.18%
CC(Oc1ccccc1C(F)(F)F)C(=O)NS(=O)(=O)C(C)C (stereo not given) | -4.49%
CC1CCCN(C(=O)c2cccc(CS(C)(=O)=O)c2)C1 (stereo not given) | -4.9%
Cc1cc(C(=O)N2CC[C@H](OCC3CC3)[C@@H]2Cc2cccnc2)no1 | 1.17%
Cc1cc(F)ccc1CN1CCCC2(C1)OCCO2 | -5.59%
CN(C)CCN(Cc1ccc(Cl)cc1)C(=O)c1cc[nH]n1 | -3.79%
CN(C)[C@@H]1CCN(c2ncccn2)[C@H]1Cc1ccccc1 | -0.0594%
Cc1ccccc1Oc1ncccc1CNS(C)(=O)=O | -3.12%
NC(=O)CN1CCCN(C(=O)c2ccn(-c3ccccc3)n2)CC1 | -2.4%
CC(=O)Nc1nc(CN2CCn3c(nnc3C3CC3)C2)cs1 | -7.9%
Cc1cnn(C2CCCN(C(=O)c3ccc(N(C)C)nn3)C2)c1 (stereo not given) | -1.49%
Cc1ccc(OCCCNC(=O)NC(C)c2nncn2C)cc1 (stereo not given) | -2.1%
CN(Cc1nc2c(cnn2C)c(=O)[nH]1)Cc1ccc(F)cc1F | -2.26%
Cc1cnn(CC2CCCN2C(=O)CCc2ccsc2)c1 (stereo not given) | -3.37%
c1ncn(Cc2cnc3n2CCN(Cc2ccsc2)CC3)n1 | -1.22%
COc1cccc(C(=O)NS(=O)(=O)c2cccc(C#N)c2)c1OC | 0.0291%
CCC1(CC)Cc2ccccc2-c2nc(NCCO)[nH]c(=O)c21 | 6.5%
Cc1ccccc1-c1cncc(C2CCN(C(=O)CN(C)C)CC2)n1 | 6.8%
CCCNC(=O)Nc1cc2c(cc1SC)OCCO2 | -0.324%
Cc1nnc(NC(=O)CN(C)CC2CCCN2c2cccnn2)s1 (stereo not given) | 0.577%

Structure (SMILES) | Percent Effect
C[C@@H]1CN(C(=O)c2ccc(C#N)nc2)CC[C@@]1(O)C1CCOCC1 | -2.71%
O=C(Nc1ccc(N2CCCC2)nc1)N1CCc2sccc2C1 | 0.155%
CC(=O)N1CCc2c(nc(-c3ccccn3)nc2N(C)CC(O)CO)C1 (stereo not given) | -6.34%
Cc1noc2ncc(C(=O)N(CC3CCOC3)C3CC3)cc12 (stereo not given) | 2.12%
CC(O)CN1CCN(C(=O)c2cc3ccccc3[nH]c2=O)CC1 (stereo not given) | -2.04%
Cc1cccc(C(=O)Nc2ccc(OC3CCN(C)CC3)cc2)c1 | 0.862%
COc1ccc(CN2CC[C@H]3[C@H]2CCN3C(=O)c2cnn(C)c2)cc1 | -0.229%
CS(=O)(=O)NC[C@H]1OC[C@@H]2CCN(Cc3ccc(F)cc3)C[C@@H]21 | 0.903%
CC(C)COCC(NC(=O)c1ccccn1)c1ccco1 (stereo not given) | -1.2%
CC(C)(C)SCCCC(=O)N1CCC(Nc2cccnn2)CC1 | -1.23%
Cc1nccc(C2CN(Cc3cc[nH]n3)CCO2)n1 (stereo not given) | -1.53%
CC(C)NC(=O)Nc1ccc(CNCc2cccc(OC(F)F)c2)cc1 | 4.98%
CNC(=O)[C@@H]1C[C@H]2CN(C(=O)c3ccco3)C[C@H]2N1C | -1.4%
O=C(NCCCN1CCCC1=O)Nc1ccc(Br)cc1Cl | -2.15%
O=C(c1ccc2c(c1)COC2)N1CCN(CC2CC2)CC1 | -0.514%
COCCCN(CCOC)C(=O)Nc1ccccc1Br | -10.6%
COc1ccnc(N2CCN(C(=O)c3csc(C(C)C)n3)CC2)n1 | -5.15%
CC(=O)NC1CCCN(C(=O)NCc2cccnc2-n2cccn2)C1 (stereo not given) | -3.6%
Cc1cccc(OCCC(=O)NCC(C)(C)C(N)=O)c1 | 0.144%
Cc1nc(CN2C(=O)CCC23CCN(c2ncccn2)CC3)cs1 | 4.19%

target: Shiga toxin 2 (Escherichia coli O157:H7) (UniProt P09385+P09386); test: E. coli 0.157:H7 Shiga Toxin SOP - stx2 screening assay; format: functional; parameters: scale not given: direction of the effect not stated beside the values; conditions: 30 µM

Structure (SMILES) | Percent Effect
Cc1nc(N2CCN(C(=O)C3CC3)CC2)c2c(n1)c(C)nn2C | -35.4%
CC(Oc1ccccc1C(F)(F)F)C(=O)NS(=O)(=O)C(C)C (stereo not given) | 4.69%
CC1CCCN(C(=O)c2cccc(CS(C)(=O)=O)c2)C1 (stereo not given) | -32%
Cc1cc(C(=O)N2CC[C@H](OCC3CC3)[C@@H]2Cc2cccnc2)no1 | 1.88%
Cc1cc(F)ccc1CN1CCCC2(C1)OCCO2 | 10.5%
CN(C)CCN(Cc1ccc(Cl)cc1)C(=O)c1cc[nH]n1 | 9.32%
CN(C)[C@@H]1CCN(c2ncccn2)[C@H]1Cc1ccccc1 | -1.36%
Cc1ccccc1Oc1ncccc1CNS(C)(=O)=O | -11.9%
NC(=O)CN1CCCN(C(=O)c2ccn(-c3ccccc3)n2)CC1 | 6%
CC(=O)Nc1nc(CN2CCn3c(nnc3C3CC3)C2)cs1 | -26.2%
Cc1cnn(C2CCCN(C(=O)c3ccc(N(C)C)nn3)C2)c1 (stereo not given) | -0.265%
Cc1ccc(OCCCNC(=O)NC(C)c2nncn2C)cc1 (stereo not given) | 7.34%
CN(Cc1nc2c(cnn2C)c(=O)[nH]1)Cc1ccc(F)cc1F | -10.7%
Cc1cnn(CC2CCCN2C(=O)CCc2ccsc2)c1 (stereo not given) | 14.6%
c1ncn(Cc2cnc3n2CCN(Cc2ccsc2)CC3)n1 | -2.1%
COc1cccc(C(=O)NS(=O)(=O)c2cccc(C#N)c2)c1OC | 2.55%
CCC1(CC)Cc2ccccc2-c2nc(NCCO)[nH]c(=O)c21 | 17.7%
Cc1ccccc1-c1cncc(C2CCN(C(=O)CN(C)C)CC2)n1 | -18.5%
CCCNC(=O)Nc1cc2c(cc1SC)OCCO2 | -0.581%
Cc1nnc(NC(=O)CN(C)CC2CCCN2c2cccnn2)s1 (stereo not given) | -34.1%

Structure (SMILES) | Percent Effect
C[C@@H]1CN(C(=O)c2ccc(C#N)nc2)CC[C@@]1(O)C1CCOCC1 | -2.97%
O=C(Nc1ccc(N2CCCC2)nc1)N1CCc2sccc2C1 | -146%
CC(=O)N1CCc2c(nc(-c3ccccn3)nc2N(C)CC(O)CO)C1 (stereo not given) | 26.6%
Cc1noc2ncc(C(=O)N(CC3CCOC3)C3CC3)cc12 (stereo not given) | 24.4%
CC(O)CN1CCN(C(=O)c2cc3ccccc3[nH]c2=O)CC1 (stereo not given) | 2.32%
Cc1cccc(C(=O)Nc2ccc(OC3CCN(C)CC3)cc2)c1 | -60.2%
COc1ccc(CN2CC[C@H]3[C@H]2CCN3C(=O)c2cnn(C)c2)cc1 | -7.37%
CS(=O)(=O)NC[C@H]1OC[C@@H]2CCN(Cc3ccc(F)cc3)C[C@@H]21 | -21.2%
CC(C)COCC(NC(=O)c1ccccn1)c1ccco1 (stereo not given) | 28%
CC(C)(C)SCCCC(=O)N1CCC(Nc2cccnn2)CC1 | -5.49%
Cc1nccc(C2CN(Cc3cc[nH]n3)CCO2)n1 (stereo not given) | 2.02%
CC(C)NC(=O)Nc1ccc(CNCc2cccc(OC(F)F)c2)cc1 | -103%
CNC(=O)[C@@H]1C[C@H]2CN(C(=O)c3ccco3)C[C@H]2N1C | -6.39%
O=C(NCCCN1CCCC1=O)Nc1ccc(Br)cc1Cl | -11%
O=C(c1ccc2c(c1)COC2)N1CCN(CC2CC2)CC1 | -1.4%
COCCCN(CCOC)C(=O)Nc1ccccc1Br | -6.69%
COc1ccnc(N2CCN(C(=O)c3csc(C(C)C)n3)CC2)n1 | -4.83%
CC(=O)NC1CCCN(C(=O)NCc2cccnc2-n2cccn2)C1 (stereo not given) | -14.7%
Cc1cccc(OCCC(=O)NCC(C)(C)C(N)=O)c1 | 31.1%
Cc1nc(CN2C(=O)CCC23CCN(c2ncccn2)CC3)cs1 | -30.4%
